Experimental data: PubChem BioAssay AID485364 (National Center for Advancing Translational Sciences (NCATS), 2010)
The whole screen tested about 360,000 compounds, of which about 11,000 (3.1%) were called active. About 4% were inconclusive and are not listed. For the sample, actives were picked, then their nearest neighbours and some compounds at random. A number with no mark means an inactive call. Calls come from the whole dose curve; as a rule, active = well fitted inhibition curve with a large enough effect; inconclusive = small, poorly fitted or top-dose-only effect; inactive = no such curve, though single readings can be large or run the other way.
% is set by controls: 0 for no effect and ±100 for the full control effect; potency is the fitted concentration of half-maximal effect.
Note: nearly all actives have a fitted effect of over 60% in size.

The molecules below were run against Schistosoma mansoni thioredoxin glutathione reductase (TGR) (UniProt Q962Y6) (assay: qHTS Assay for the Inhibitors of Schistosoma Mansoni Peroxiredoxins). Details: purified TGR, DTNB reduction, TNB absorbance 405 nm; series mostly up to 114 µM; activity change, negative = inhibition: at the top concentration.
Text: Schistosomiasis is a major neglected tropical disease that currently affects over 200 million. It is caused by different species of flatworms, such as Schistosoma mansoni. Over the last century, drugs to treat the disease have evolved from potassium antimonyl tartrate, artemisinin, oxamniquine, to praziquantel, with praziquantel remaining the universally-used single drug of choice over the past three decades. However, transmission rates have changed little with praziquantel, and there is evidence for the development of drug resistant parasites. Because there is currently no suitable alternative therapy available, there is an urgent need to identify new targets and drugs for schistosomiasis treatment. Thioredoxin glutathione reductase (TGR), one uniquely positioned S. mansoni enzyme, has been identified as a major component of the worms' distinct and compressed antioxidant "firewall". TGR is a multifunctional enzyme that catalyzes the interconversion between reduced and oxidized forms of both glutathione (GSH) and thioredoxins, thus making it an attractive new antiparasitic target. Recently, a quantitative high-throughput screen of the NIH Molecular Libraries Small Molecule Repository (MLSMR, ~71K at the time of the screen in 2007) was performed using an assay that targeted both TGR and peroxiredoxin2 (Prx2, an H2O2-reducing enzymatic component of the S. mansoni redox "firewall") by following the decrease of NADPH fluorescence. […] Additional mechanistic link between exogenous NO donation and parasitic injury for the oxadiazole-2-oxide class of compounds was also expanded and better defined. Although the screen addressed both TGR and Prx2, the assay required post-screen target deconvolution for further characterization of the actives. In addition, the fluorescence assay was also subject to fluorescence interference from compound library members. We have developed a 1536-well-based kinetic HTS assay to address TGR alone. The assay followed the reduction of 5, 5'-dithiobis (2-nitrobenzoic acid) (DTNB) (Ellman's reagent) by NADPH and measured the increase in absorbance at 412 nm of the reaction product, TNB. […] This assay format can be used to screen the current MLSMR collection (with >300K compounds available) to find novel TGR inhibitors. Furoxan is a good choice to serve as a positive control in the primary HTS assay.
Three microliters of reagents (100 uM NADPH and 20 nM TGR or 100 uM NADPH as no-enzyme control) were dispensed into 1,536-well black clear-bottomed plates. Compounds (23 nL) were transferred via Kalypsys pin tool equipped with 1536-pin array (10 nL slotted pins, V&P Scientific, San Diego, CA). The plates were then be incubated for 15 min at room temperature, and 1 uL aliquot of 500 uM NADPH were added, immediately followed by a 1 uL aliquot of 15 mM DTNB to start the reaction. The plate was transferred to a ViewLux high-throughput CCD imager (Perkin-Elmer, Wellesley, MA) where kinetic measurements of the TNB absorbance were acquired using a 405 excitation filter. Throughout the screen, reagent bottles and all liquid lines were made light-tight to minimize reagent degradation. All screening operations were performed on a fully integrated robotic system (Kalypsys, San Diego, CA) containing one RX-130 and two RX-90 anthropomorphic robotic arms (Staubli, Duncan, SC). Library plates were screened starting from the lowest and proceeding to the highest concentration, and a "double-dipping" step of the highest concentration was required to access higher concentrations of compounds. Vehicle-only plates, with DMSO being pin-transferred to the entire column 5-48 compound area, were inserted uniformly at the beginning and the end of each library in order to monitor for and record any shifts in the background, which can be affected by reagent dispensers or loss in enzyme activity overtime. […]
With `O=C(NCc1ccco1)c1ccc(Cn2c(=O)c3sccc3n(Cc3ccc(F)cc3)c2=O)cc1` the “activity change, negative = inhibition” value was 1.62%. `Cc1cnc(C(=O)OCC(=O)Nc2ccc(Cl)cc2Cl)cn1` was tested, and the “activity change, negative = inhibition” value was 3.82%. With `C[C@@H]1C[C@@H]2O[C@H]2/C=C\C=C\C(=O)Cc2c(Cl)c(O)cc(O)c2C(=O)O1` the Potency was 4.47 µM (active). In the case of `CCOc1ccc(N(CC(=O)Nc2cccc(OC)c2)S(C)(=O)=O)cc1`, the “activity change, negative = inhibition” value is reported as 0%. With `COc1ccc(C2Sc3ccccc3NC3=C2C(=O)c2ccccc23)c(OC)c1OC` (centres undefined) the “activity change, negative = inhibition” value was -17.6%. `CCOC(=O)c1oc2ccc(S(=O)(=O)n3nc(-c4ccccc4OC)cc3N)cc2c1C` was tested, and the “activity change, negative = inhibition” value was 0.311%. `O=C(Nc1ccccc1N1CCOCC1)c1ccncc1` was tested, and the “activity change, negative = inhibition” value was -6.43%. In the case of `CCCc1cc(=S)n2c([nH]c3ccccc32)c1C#N`, the Potency is reported as 0.631 µM (active). `Cc1cc(OC(C)C(=O)Nc2sc3c(c2C(N)=O)CCCC3)ccc1Cl` (centres undefined) was tested, and the “activity change, negative = inhibition” value was 11.2%. For `COc1ccc(-n2c(=O)c3c(c4cc(OC)ccc4n3C)n(Cc3cccc(C)c3)c2=O)cc1`, the “activity change, negative = inhibition” value was -3.96%. For `CC(=O)c1ccc(S(=O)(=O)Nc2ccc(C(=O)NCC(c3ccccc3)N(C)C)cc2)cc1` (centres undefined), the Potency was 14.1 µM (active). With `COc1ccc(NC(=O)CSc2nc(SC)ns2)c(OC)c1` the “activity change, negative = inhibition” value was 26.6%. With `Cc1c(Cl)cccc1NC(=O)Nc1ccc(C(=O)N2CCCC2)cc1` the “activity change, negative = inhibition” value was 4.88%. With `COc1ccc(CCNC(=O)c2c3c(nc4ccccc24)C(=O)N(C2CCCCC2)C3)cc1OC` the “activity change, negative = inhibition” value was 2.49%. For `Cc1c(-c2ccccc2)n[nH]c1C(=O)N=Nc1c(O)[nH]c2ccccc12`, the “activity change, negative = inhibition” value was 5.01%. For `O=C(/C=C\NCC(=O)c1ccccc1)c1ccccc1`, the Potency was 28.2 µM (active). With `CC1CCCN(C(=O)c2cc(-c3ccco3)nc3ccccc23)C1` (centres undefined) the Potency was 31.6 µM (active). With `Cc1cc(C)c2oc(C(=O)Nc3ccc(S(=O)(=O)N(C)c4ccccc4)cc3)cc(=O)c2c1` the “activity change, negative = inhibition” value was 14.3%. `CC(C)(C)c1ccc(C(=O)NCC(c2ccco2)S(=O)(=O)c2ccc(F)cc2)cc1` (centres undefined) was tested, and the Potency was 11.2 µM (active). `CCCCC(CC)CNC(=O)C1CCN(S(=O)(=O)c2cccc3nsnc23)CC1` (centres undefined) was tested, and the “activity change, negative = inhibition” value was -3.56%. `Cc1nc2c(-c3ccc(F)cc3)c(C)nn2c(C)c1CCC(=O)NCc1ccco1` was tested, and the “activity change, negative = inhibition” value was -2.64%. In the case of `CCOc1ccccc1NC(=O)C1=C(C)Nc2ncnn2C1c1ccc(NC(C)=O)cc1` (centres undefined), the “activity change, negative = inhibition” value is reported as 0.38%. In the case of `Cc1cccc(NC(=O)c2cc3c(C)nn(-c4ccccc4)c3s2)c1`, the “activity change, negative = inhibition” value is reported as 2.56%. In the case of `Cc1ccc(S(=O)(=O)N2CCN(CC(=O)N/N=C/c3ccc(Br)s3)CC2)cc1`, the “activity change, negative = inhibition” value is reported as -2.13%. For `CCc1nc2nc(C)cc(Nc3ccc(F)c(Cl)c3)n2n1`, the “activity change, negative = inhibition” value was 1.94%. `CCc1ccc(CNC(=O)c2cc3cc4ccc(OC)cc4nc3o2)cc1` was tested, and the “activity change, negative = inhibition” value was 15%. `Cc1c2cnn(-c3ccccc3)c(=O)c2c(C)n1C(C)C(=O)Nc1ccc(Br)cc1F` (centres undefined) was tested, and the “activity change, negative = inhibition” value was -0.551%. In the case of `Cc1cc(C)c(NC(=O)CSc2nc3nccnc3c(=O)n2CCc2c[nH]c3ccccc23)c(C)c1`, the “activity change, negative = inhibition” value is reported as -4.93%. `c1coc(-c2nc3nc4ccccc4n3nc2-c2ccco2)c1` was tested, and the Potency was 44.7 µM (active). In the case of `COc1ccc(C(=O)OCC(=O)N2CC(=O)Nc3ccccc32)cc1Br`, the “activity change, negative = inhibition” value is reported as 0.0642%. For `Cc1ccc2c(c1)=C/C(=C\c1c(O)[nH]c(=O)[nH]c1=O)C(=O)N=2`, the Potency was 14.1 µM (active). In the case of `CN(Cc1ccccc1)S(=O)(=O)c1ccc(F)c(C(=O)Nc2cccc(Cl)c2Cl)c1`, the “activity change, negative = inhibition” value is reported as 12.7%. `COc1cccc(N(CC(=O)N2CCc3ccccc3C2)S(C)(=O)=O)c1` was tested, and the “activity change, negative = inhibition” value was -6.18%. In the case of `Cc1ccc(C(=O)N2CCc3cc(CNC(=O)c4ccc(Br)cc4)ccc32)cc1`, the “activity change, negative = inhibition” value is reported as 2.43%. With `Cc1cccc(OP(=O)(Nc2c(C)n(C)n(-c3ccccc3)c2=O)Oc2cccc(C)c2)c1` the “activity change, negative = inhibition” value was -3.85%. With `CCc1ccc(NC(=O)C2CCCN2S(=O)(=O)c2ccc3nc(-c4ccccc4)[nH]c3c2)cc1` (centres undefined) the “activity change, negative = inhibition” value was -9.77%. `O=C(NNS(=O)(=O)Cc1ccccc1)c1ccc([N+](=O)[O-])cc1` was tested, and the “activity change, negative = inhibition” value was 1.83%. For `Cc1onc(NC(=O)c2ccc([N+](=O)[O-])o2)c1Br`, the Potency was 28.2 µM (active). `Cc1ccsc1C1C(C#N)=C(N)OC2=C1C(=O)CC(C)(C)C2` (centres undefined) was tested, and the “activity change, negative = inhibition” value was 0.359%. For `O=C(O)CCC(=O)N(Cc1ccccc1)Cc1ccccc1`, the “activity change, negative = inhibition” value was -7.7%. For `O=C(NCC(c1ccco1)S(=O)(=O)c1cccs1)c1ccc(F)cc1` (centres undefined), the Potency was 7.08 µM (active). In the case of `Cc1ccc(Cl)cc1-c1ccc(/C=N/n2cnnc2)o1`, the “activity change, negative = inhibition” value is reported as 5.78%. `CC(=O)Nc1cccc(NC(=O)CSc2nccn2Cc2ccc3c(c2)OCO3)c1` was tested, and the “activity change, negative = inhibition” value was 0.562%. In the case of `Cc1ccc(C)c(OCC(=O)Nc2sc3c(c2C#N)CCCC3)c1C`, the “activity change, negative = inhibition” value is reported as -1.88%. With `Cc1oc2ccc(O)c(CN3CCCCC3)c2c1C(=O)Nc1cccc(C(F)(F)F)c1` the “activity change, negative = inhibition” value was 9.2%. In the case of `CC(C)N(C(=O)CN1CCN(S(=O)(=O)c2ccc(Br)s2)CC1)C(C)C`, the “activity change, negative = inhibition” value is reported as 3.3%. With `Cc1[nH]n(C)c(=O)c1C(=O)c1c(-c2c(Cl)cccc2Cl)noc1C` the Potency was 25.1 µM (active). With `CCCc1nn2c(=O)cc(COC(=O)c3ccc(NC(=O)C(C)Oc4ccccc4)cc3)nc2s1` (centres undefined) the “activity change, negative = inhibition” value was -1.34%. For `O=C1c2cccc(OCC(=O)N3N=C(c4cccs4)CC3c3ccc(F)cc3)c2CCN1Cc1ccccc1` (centres undefined), the “activity change, negative = inhibition” value was 2.05%.
